± gives the standard deviation of the averaged measurements. The full ranking holds about 33,000 sequences; the median of “E-score (rank enrichment, -0.5 to 0.5)” is about -0.0068, and the highest 2% start at about 0.24. For the sample, the highest values were picked, then their nearest neighbours and some sequences at random.
System: muMax20 (Max(13-93) K31hArg/K57hArg, M65Nle)
Experiment: PBM 8-mer E-score (E-score (rank enrichment, -0.5 to 0.5)); higher = stronger preferential binding
Method: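 Protein binding microarray (universal PBM chip covering all 10-mers in fixed probe flanks) with chemically synthesized human Max(13-93) bHLH-LZ analogs (not full-length Max) bearing noncanonical residues (hArg, Tha, Aib, Nle at 65) and aromatic Cys staples. Read-out per 8-mer (and its reverse complement): E-score (rank-based enrichment, -0.5 to 0.5) and Z-score of median probe intensity.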

Sequence	PBM 8-mer E-score
TATAGTCA	0.246 ± 0.027
CCTCATCA	-0.0311 ± 0.07
CTACCAAC	0.118 ± 0.079
AACGAACG	0.0291 ± 0.073
ATTGTATG	0.139 ± 0.039
CGGTCCAG	-0.279 ± 0.069
AGAAAAAA	0.231 ± 0.056
ATTAGTTA	0.173 ± 0.015
AGCACCTG	-0.0212 ± 0.043
CAATAACG	0.0808 ± 0.07
ATCGCACA	0.0937 ± 0.045
TATTTCAA	0.257 ± 0.016
CAACAAAA	0.0937 ± 0.037
TGTGGTAA	0.244 ± 0.067
CCAGCTAC	-0.139 ± 0.0043
ACGACACA	-0.0466 ± 0.022
AGTAATCA	0.109 ± 0.12
ATTAATAG	0.255 ± 0.09
ACACACGT	0.338 ± 0.01
CCGTGTTC	0.00613 ± 0.046
CACAAAAC	0.165 ± 0.027
GGTCCACA	-0.0698 ± 0.11
ACATACGA	0.239 ± 0.035
TACACCAA	-0.0765 ± 0.027
ACCCACGT	0.341 ± 0.11

Sequence	PBM 8-mer E-score
ACATATGG	0.12 ± 0.078
TGTTAAAA	0.154 ± 0.061
ATACAAGA	0.0614 ± 0.015
CACACGCG	0.258 ± 0.038
GCCTGTTA	0.0517 ± 0.1
CCCAATTA	0.187 ± 0.097
ATAAAGCA	0.243 ± 0.037
AGCCTCAA	-0.0979 ± 0.089
AATATACA	0.293 ± 0.01
AACCTTCC	0.0123 ± 0.0059
CACGGTTA	0.00552 ± 0.11
ATGTATTC	0.107 ± 0.074
GAATGTAC	-0.0364 ± 0.078
AAACAAAT	0.284 ± 0.031
AACAGACG	-0.142 ± 0.096
CTAAAGAA	0.0925 ± 0.088
GTGATGTA	0.2775 ± 0.00062
ACGGTCCT	-0.272 ± 0.044
AATTTATA	0.247 ± 0.059
GATTAAGA	0.119 ± 0.07
CTCTTCGA	0.0225 ± 0.082
CTGTAGGC	-0.151 ± 0.011
ATAGGACC	-0.0994 ± 0.04
CGATGCGA	-0.117 ± 0.088
AACTGAAA	0.146 ± 0.092

Sequence	PBM 8-mer E-score
AAACGGCT	-0.0843 ± 0.069
AATTAAAG	0.108 ± 0.13
ACCACAGG	-0.113 ± 0.031
ACGTGCGG	0.105 ± 0.078
CATAAAAC	0.209 ± 0.058
GCGTTTGA	-0.0646 ± 0.018
CATGTCTC	0.256 ± 0.015
GCAGGTCA	-0.191 ± 0.0023
AGTATAAG	0.237 ± 0.042
TGTACACA	0.251 ± 0.073
AATGACAC	0.161 ± 0.056
AGCATTAC	-0.0675 ± 0.077
TGCCTGAA	-0.00136 ± 0.071
GGAGCCCA	-0.156 ± 0.11
AGCTCCTA	-0.251 ± 0.015
AGAGAACC	-0.143 ± 0.11
CATATTAA	0.297 ± 0.012
CTCCCAGC	-0.118 ± 0.04
AGTATATC	-0.038 ± 0.059
AGAATATC	0.129 ± 0.027
ACGTGGCC	0.114 ± 0.13
AGGTGTTC	0.157 ± 0.0061
AATATTGG	0.101 ± 0.094
CAAAACGA	0.0111 ± 0.00023
GACACATA	0.139 ± 0.071

Sequence	PBM 8-mer E-score
CATGTTTA	0.249 ± 0.0042
AGCTCGTG	0.0196 ± 0.019
CTGTAAAA	0.0545 ± 0.043
CTCAGTGC	-0.224 ± 0.0089
GCATCATA	0.274 ± 0.019
ACTATAGT	0.243 ± 0.03
AATAATAG	0.263 ± 0.024
GGTTAGTA	0.0601 ± 0.091
GAGAGTCA	0.0012 ± 0.088
TGGGAAAA	0.0021 ± 0.034
CGTCCTGC	-0.0779 ± 0.08
ACGAAAAC	0.248 ± 0.03
TAATGCCA	0.142 ± 0.036
ACACTGTG	0.0421 ± 0.2
ATACAAAG	0.136 ± 0.09
CCATGATA	0.0877 ± 0.047
AAAGGCTA	-0.0552 ± 0.0014
GCGGAACC	-0.175 ± 0.0029
CACTCGCG	-0.0815 ± 0.047
GGATAGAA	0.123 ± 0.013
AATCACAG	-0.113 ± 0.046
CCCACGCA	-0.043 ± 0.11
AGGAAGTG	-0.0996 ± 0.0079
AAATTGTT	0.136 ± 0.14
AGTATAAA	0.213 ± 0.011

Sequence	PBM 8-mer E-score
TATTAATA	0.288 ± 0.051
GTAACAAA	0.197 ± 0.067
AACGAATC	0.023 ± 0.089
CAGTAGAC	-0.021 ± 0.044
AGACAATA	0.2983 ± 0.00038
AGCTTTAT	-0.0838 ± 0.085
CGACGTGA	0.124 ± 0.012
AATCTGCC	-0.0641 ± 0.019
AGTGTCCC	-0.0112 ± 0.012
AAATCAAT	0.192 ± 0.01
GACGCTCC	-0.151 ± 0.072
CGGCCACC	-0.305 ± 0.094
ATAATATA	0.263 ± 0.042
ACAACCAT	0.29 ± 0.03
GAATAATA	0.165 ± 0.01
CTATATTC	0.262 ± 0.052
CGTTCGCA	-0.0226 ± 0.0093
CATGTGGA	0.213 ± 0.054
ACCGCCCC	0.0617 ± 0.15
CATACACA	0.221 ± 0.047
CACATACC	-0.0465 ± 0.058
ACAACATC	0.0572 ± 0.022
TACGTGGA	0.0197 ± 0.044
ATAGTTAA	0.261 ± 0.0096
TAATAACA	0.124 ± 0.0069

Sequence	PBM 8-mer E-score
GAATACCA	0.121 ± 0.025
ACAACGAC	0.0368 ± 0.017
CAGTGTGA	0.2398 ± 0.0018
AATATTAG	0.175 ± 0.04
CTAGCCAG	-0.0885 ± 0.015
CAGTGGGA	-0.0398 ± 0.11
ATTAATTA	0.258 ± 0.064
GCATGCAA	0.147 ± 0.034
CCAGGCTA	-0.296 ± 0.027
TCAATACA	0.18862 ± 0.00013
TATGAATA	0.159 ± 0.029
AAAAACCA	0.244 ± 0.0092
ATTAATTC	0.219 ± 0.0076
GATAAACA	0.136 ± 0.05
GGCTGACA	-0.104 ± 0.086
AAGCTACG	0.0404 ± 0.15
AGGGTGCG	-0.107 ± 0.027
ACCAGCCC	-0.112 ± 0.14
CCGACGTC	-0.172 ± 0.09
TCGTGAAA	0.0589 ± 0.081
CTAGATTA	0.104 ± 0.021
GCGATTAA	0.14 ± 0.13
AATATTCA	0.259 ± 0.0058
AACATAAC	0.18 ± 0.13
CATATGTA	0.257 ± 0.061

Sequence	PBM 8-mer E-score
ACCCGAGG	-0.1291 ± 0.0004
TTAAAGAA	0.17 ± 0.072
CGAGCCGA	-0.153 ± 0.036
CATTATTA	0.242 ± 0.051
CCCGAGGA	-0.233 ± 0.074
GCCAAGCC	-0.109 ± 0.012
CATCCATC	0.0727 ± 0.029
AAAGAAAG	0.084 ± 0.006
GAAGAAAA	0.119 ± 0.022
ATCAACAT	0.241 ± 0.022
ACTAATAC	0.158 ± 0.089
AACCACGA	0.141 ± 0.09
GAGCACCC	-0.166 ± 0.061
AGATATGA	0.028 ± 0.0086
CACGAATG	0.101 ± 0.063
CCAGGAAC	-0.286 ± 0.11
ATATACTA	0.3084 ± 0.0014
ACCAATTC	-0.0667 ± 0.11
ACGGTGCG	-0.17 ± 0.023
AGACGTGA	0.104 ± 0.027
ATCTCCAT	0.0165 ± 0.085
AATAATGC	0.1872 ± 0.0018
